Reference: PubChem BioAssay AID430 (Sanford-Burnham Center for Chemical Genomics, 2006)
About 1,100 (1.7%) of roughly 63,000 compounds were called active. Only a selection was taken, and actives are over-represented in it overall. Measured potencies and affinities stand elsewhere. Unmarked numbers belong to inactive results. Cut-off read from the data, not from the text of the source: active = cytotoxicity above about 50%; inactive = the rest.

Assay: cytotoxicity in HPDE-C7 cells, cell-based, fluorescence, HTS (AID 430);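 note: cells exposed to compound for 48 hours before viability readout; 0% = vehicle and 100% = reference cytotoxic drug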
Conditions: HPDE-C7 pancreatic duct cells viability, at 10 µM, hits give high values

Compound | cytotoxicity
O=C1N=c2ccccc2=C1c1sc(=S)n(CC2CCCO2)c1O (stereo unspecified) | -0.5%
CC(=O)N1C(=O)C2(Nc3ccccc3N2)c2ccccc21 | -0.7%
CCOC(=O)N1CCN(C(=O)c2ccc3c(c2)sc2nc(-c4ccccc4)cn23)CC1 | 2.8%
Cc1cc(Nc2nc3ccccc3[nH]c2=O)n(-c2ccccc2)n1 | 8%
CCn1c(-c2c[nH]c3ccccc23)n[nH]c1=S | 6.5%
CCOC(=O)Cn1cnc2c(C#N)c3n(c2c1=O)CCCCC3 | -8.7%
O=C(NC1CCCCC1)c1ccc(S(=O)(=O)NCc2ccco2)cc1 | -1.9%
CC(C)c1ccc(Nc2nc(NCc3ccco3)nc(N3CCOCC3)n2)cc1 | 27.5%
Cc1c(S(=O)(=O)N2CCN(c3cccc(C(F)(F)F)c3)CC2)c(=O)n(C)c(=O)n1C | 5.2%
N#Cc1ccc(NC(=O)Nc2ccc(Cl)cc2)cc1 | 57.7% (active)
Cc1nc(-c2cn[nH]c2)c2cc(C)oc2n1 | 1.2%
COc1cc(NC(=O)Nc2cccc(Cl)c2)c(OC)cc1NC(=O)CN1CCCCC1 | 83.1% (active)
CCC(c1nnnn1Cc1cccs1)N1CCN(c2nc3ccccc3s2)CC1 (stereo unspecified) | -1.9%
Cc1ccc(C)c(N2CCN(C(=O)c3ccc(NS(=O)(=O)c4c(C)noc4C)cc3)CC2)c1 | 41.2%
CCOC(=O)CS(=O)(=O)c1ccc2ccccc2c1 | -10.2%
CCC1CCCCN1c1nc(-c2cccc(OC)c2O)nc2ccccc12 (stereo unspecified) | -2.8%
COCCN(CCOC)C(=O)CCn1c(=O)oc2ccccc21 | -0.2%
Cc1cccc(C)c1NC(=O)C(c1ccccc1)N1CCC2(CC1)OCCO2 (stereo unspecified) | 9.2%
CCOC(=O)c1[nH]c2ccc(OCC)cc2c1NC(=O)CN1CCN(c2ccccn2)CC1 | 8.8%
COCCCN1C(=O)c2[nH]nc(-c3ccccc3O)c2C1c1ccc(Cl)cc1 (stereo unspecified) | 67.3% (active)
CC(=O)c1cc2c(cc1NC(=O)C1CC=CCC1C(=O)O)OCO2 (stereo unspecified) | -5.7%
CCOC(=O)c1c(CN2CCN(CCO)CC2)n(C)c2cc(Br)c(OC)cc12 | 77% (active)

Compound | cytotoxicity
COc1ccc(C2CC(=O)N3C(=C2C#N)SCC3(O)c2ccccc2)cc1 (stereo unspecified) | 10.4%
Cc1noc(C)c1COC(=O)c1ccc2c(c1)OCO2 | -8.9%
CC(C)C(=O)Nc1ccc(NC(=O)c2cccc(F)c2)cn1 | -7.5%
Cc1nn(-c2ccccc2)c2c1C1(C(=O)N(C)c3ccccc31)N(c1ccccc1)C(=O)N2 (stereo unspecified) | -21.2%
Cc1ccc(-n2ncc(C#N)c2/N=C/N(C)C)cc1 | 8.6%
N#Cc1nc(-c2ccc(OCc3ccccc3)cc2)oc1NCCN1CCOCC1 | -1%
CCN(CC)c1ccc(NC(=O)c2cc(OC)cc(OC)c2)c(C)c1 | 53.5% (active)
Cc1cnc(C(=O)Nc2ccc(N3CCOCC3)cc2)cn1 | 1.3%
Cc1cccc(NS(=O)(=O)c2cccs2)n1 | -0.9%
CCOCCCNC(=O)CSc1ccccc1 | -13.6%
O=C1c2oc3ccccc3c(=O)c2C(c2cccc(O)c2)N1CCCN1CCOCC1 (stereo unspecified) | -13.7%
O=C(NCc1ccco1)C1CN(S(=O)(=O)c2ccccc2)CCN1S(=O)(=O)c1ccccc1 (stereo unspecified) | -23.1%
CC(=O)c1cccc(NC(=O)c2ccc(NS(C)(=O)=O)cc2)c1 | 17.5%
CCOCCCNC(=O)Cn1ncc2c(=O)oc3ccccc3c21 | -3.8%
CCOC(=O)C1CCN(C(=O)c2ccc(SC)cc2OC)CC1 | -4.9%
O=C(Nc1ccc(C(F)(F)F)cc1Cl)c1ccc(Cn2cc(Br)cn2)o1 | 63.2% (active)
C=C(C)COc1ccc(-c2[nH]ncc2-c2ccc(OC)c(OC)c2)c(O)c1 | 13.3%
CC1=C(C(=O)Nc2ccccc2)C(c2ccncc2)C(C#N)=C(SCC(=O)NC2CC2)N1 (stereo unspecified) | -16.3%
c1ccc(-c2cc(N3CCCCC3)ncn2)cc1 | -3.8%
O=C(Nc1ccccc1N1CCN(C(=O)c2ccc(Cl)cc2)CC1)c1cc2ccccc2o1 | -2.7%
Nc1nc2nccc(-c3ccc(Cl)cc3)n2n1 | 3.6%
CCOc1cc(NC(=O)c2ccco2)c(OCC)cc1NC(=O)Cc1cccc(OC)c1 | -10.3%

Compound | cytotoxicity
O=C(Cc1cccs1)Nc1ccc(NC(=O)c2ccco2)cc1 | -14.5%
N#C/C(=C\c1ccco1)Sc1nc2ccccc2s1 | 54.9% (active)
COC(=O)C1=C(C)N(c2ccc(Cl)c(Cl)c2)C(=O)C1 | 84.2% (active)
O=c1[nH]nnc2c1sc1nc(N3CCOCC3)c3c(c12)CCCC3 | 30.8%
O=C(Nc1ccc(N2CCOCC2)cc1)Nc1ccc2nc(-c3ccco3)c(-c3ccco3)nc2c1 | 76.2% (active)
Cc1ccc(S(=O)(=O)Nc2ccc3nc(N)sc3c2)cc1 | -16.3%
CCOC(=O)c1[nH]c(C)c(C(=O)Nc2ccc(Cl)cc2)c1C | -8.4%
O=C1CC(c2ccco2)CC2=C1C1c3ccccc3C(=O)N1c1ccccc1N2 (stereo unspecified) | 64.9% (active)
COC(=O)c1ccc(/C(O)=C(\C#N)c2nc3ccccc3s2)cc1 | 58.4% (active)
CCCCOc1ccc(S(=O)(=O)Nc2cccnc2)cc1 | -5.2%
COc1ccc(C2C(C(C)=O)=C(C)N=c3s/c(=C/c4ccc5c(c4)OCO5)c(=O)n32)cc1 (stereo unspecified) | -4.1%
O=C(CCn1c(=O)oc2ccccc21)N1CCN(c2ccccc2Cl)CC1 | 56.7% (active)
Clc1ccc(OCc2nc(-c3ccccn3)n[nH]2)cc1 | 42.3%
CCOc1ccc(C(=O)N2CCc3cc(OC)c(OC)cc3C2)cc1OCC | 18.6%
c1ccc(-c2ccc(OCCOCCn3cncn3)cc2)cc1 | -14.6%
Cc1cc2cc(CNC(=O)c3ccc(Br)o3)ccc2n1C | -1.5%
C=CCn1cnc2c(c1=O)c1nc3ccccc3nc1n2-c1ccccc1 | 1.4%
C=CCn1c2ccccc2c2nnc(SCN3C(=O)c4ccccc4C3=O)nc21 | 21.1%
CC1CCCCN1C(=O)c1cnn2c(C(F)(F)F)cc(-c3ccco3)nc12 (stereo unspecified) | -7.7%
CCOC(=O)c1csc(Nc2nc3ccc(F)cc3s2)n1 | 40.1%
CC(=O)Nc1ccc(C)cc1NC(C)=O | -3.9%
COc1cccc(NC(=O)N2CCN(c3ccc(C(F)(F)F)cn3)CC2)c1 | 1%
